ChEMBL document CHEMBL1961873, “Compounds: GSK PKIS; Assays: Nanosyn kinase panel” (2012)

Columns and labels:
[1] = target: Calcium/calmodulin-dependent protein kinase type II subunit alpha (Homo sapiens) (UniProt Q9UQM7); settings: at 1 µM;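 also: reported value is a mean percent inhibition of CAMK2A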
[2] = target: Calcium/calmodulin-dependent protein kinase type II subunit delta (Homo sapiens) (UniProt Q13557); settings: at 0.1 µM
[3] = target: Calcium/calmodulin-dependent protein kinase type II subunit delta (Homo sapiens) (UniProt Q13557); settings: at 1 µM
[4] = target: T1, Calcium/calmodulin-dependent protein kinase type IV (Homo sapiens) (UniProt Q16566); settings: at 0.1 µM
T1 sequence (whole entry): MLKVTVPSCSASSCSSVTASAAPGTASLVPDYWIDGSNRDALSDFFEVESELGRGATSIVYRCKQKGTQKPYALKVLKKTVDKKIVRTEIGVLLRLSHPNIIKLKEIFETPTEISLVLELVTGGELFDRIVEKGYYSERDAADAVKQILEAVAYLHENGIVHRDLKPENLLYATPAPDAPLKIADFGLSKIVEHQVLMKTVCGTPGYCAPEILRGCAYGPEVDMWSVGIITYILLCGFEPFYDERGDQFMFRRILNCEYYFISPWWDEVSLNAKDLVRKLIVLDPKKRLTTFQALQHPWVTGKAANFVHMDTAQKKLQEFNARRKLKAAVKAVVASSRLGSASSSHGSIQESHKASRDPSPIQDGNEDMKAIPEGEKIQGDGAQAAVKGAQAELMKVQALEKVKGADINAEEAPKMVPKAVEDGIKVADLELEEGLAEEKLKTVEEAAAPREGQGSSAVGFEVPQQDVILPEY

[5] = target: T1, Calcium/calmodulin-dependent protein kinase type IV (Homo sapiens); settings: at 1 µM
[6] = target: T2, Serine/threonine-protein kinase Chk1 (Homo sapiens) (UniProt O14757); settings: at 0.1 µM
T2 sequence (whole entry): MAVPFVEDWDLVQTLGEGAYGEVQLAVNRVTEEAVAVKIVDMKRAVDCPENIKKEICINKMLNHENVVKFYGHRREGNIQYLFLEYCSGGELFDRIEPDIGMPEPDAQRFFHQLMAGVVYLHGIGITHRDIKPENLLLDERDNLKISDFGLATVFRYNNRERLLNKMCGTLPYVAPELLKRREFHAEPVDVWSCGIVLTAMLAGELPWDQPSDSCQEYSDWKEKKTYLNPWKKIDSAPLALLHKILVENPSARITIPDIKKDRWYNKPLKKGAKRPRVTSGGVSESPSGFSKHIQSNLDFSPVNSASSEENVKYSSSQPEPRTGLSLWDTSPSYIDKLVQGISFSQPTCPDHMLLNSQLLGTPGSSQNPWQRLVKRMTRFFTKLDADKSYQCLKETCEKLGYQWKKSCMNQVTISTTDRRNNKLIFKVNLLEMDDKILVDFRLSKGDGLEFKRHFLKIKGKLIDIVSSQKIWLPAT

[7] = target: T2, Serine/threonine-protein kinase Chk1 (Homo sapiens); settings: at 1 µM
[8] = target: Serine/threonine-protein kinase Chk2 (Homo sapiens) (UniProt O96017); settings: at 0.1 µM
Serine/threonine-protein kinase Chk2 (Homo sapiens), sequence (O96017 whole entry): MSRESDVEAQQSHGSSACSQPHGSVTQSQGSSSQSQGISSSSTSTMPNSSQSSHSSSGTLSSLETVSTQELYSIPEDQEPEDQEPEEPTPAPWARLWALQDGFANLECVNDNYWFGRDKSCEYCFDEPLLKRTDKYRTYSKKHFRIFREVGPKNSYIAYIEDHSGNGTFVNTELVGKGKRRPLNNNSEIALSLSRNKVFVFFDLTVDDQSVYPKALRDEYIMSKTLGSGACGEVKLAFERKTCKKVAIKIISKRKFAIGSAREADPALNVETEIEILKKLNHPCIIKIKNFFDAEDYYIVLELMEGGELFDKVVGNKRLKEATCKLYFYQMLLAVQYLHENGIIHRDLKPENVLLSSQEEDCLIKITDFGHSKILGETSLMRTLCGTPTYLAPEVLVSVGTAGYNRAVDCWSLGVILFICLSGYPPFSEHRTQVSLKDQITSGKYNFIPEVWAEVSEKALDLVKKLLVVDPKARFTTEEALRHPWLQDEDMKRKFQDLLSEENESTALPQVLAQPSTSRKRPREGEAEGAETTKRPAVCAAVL

[9] = target: Serine/threonine-protein kinase Chk2 (Homo sapiens) (UniProt O96017); settings: at 1 µM
[10] = target: Death-associated protein kinase 1 (Homo sapiens) (UniProt P53355); settings: at 0.1 µM;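 also: reported figure is the mean inhibition of DAPK1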
Death-associated protein kinase 1 (Homo sapiens), sequence (P53355 whole entry, looked up): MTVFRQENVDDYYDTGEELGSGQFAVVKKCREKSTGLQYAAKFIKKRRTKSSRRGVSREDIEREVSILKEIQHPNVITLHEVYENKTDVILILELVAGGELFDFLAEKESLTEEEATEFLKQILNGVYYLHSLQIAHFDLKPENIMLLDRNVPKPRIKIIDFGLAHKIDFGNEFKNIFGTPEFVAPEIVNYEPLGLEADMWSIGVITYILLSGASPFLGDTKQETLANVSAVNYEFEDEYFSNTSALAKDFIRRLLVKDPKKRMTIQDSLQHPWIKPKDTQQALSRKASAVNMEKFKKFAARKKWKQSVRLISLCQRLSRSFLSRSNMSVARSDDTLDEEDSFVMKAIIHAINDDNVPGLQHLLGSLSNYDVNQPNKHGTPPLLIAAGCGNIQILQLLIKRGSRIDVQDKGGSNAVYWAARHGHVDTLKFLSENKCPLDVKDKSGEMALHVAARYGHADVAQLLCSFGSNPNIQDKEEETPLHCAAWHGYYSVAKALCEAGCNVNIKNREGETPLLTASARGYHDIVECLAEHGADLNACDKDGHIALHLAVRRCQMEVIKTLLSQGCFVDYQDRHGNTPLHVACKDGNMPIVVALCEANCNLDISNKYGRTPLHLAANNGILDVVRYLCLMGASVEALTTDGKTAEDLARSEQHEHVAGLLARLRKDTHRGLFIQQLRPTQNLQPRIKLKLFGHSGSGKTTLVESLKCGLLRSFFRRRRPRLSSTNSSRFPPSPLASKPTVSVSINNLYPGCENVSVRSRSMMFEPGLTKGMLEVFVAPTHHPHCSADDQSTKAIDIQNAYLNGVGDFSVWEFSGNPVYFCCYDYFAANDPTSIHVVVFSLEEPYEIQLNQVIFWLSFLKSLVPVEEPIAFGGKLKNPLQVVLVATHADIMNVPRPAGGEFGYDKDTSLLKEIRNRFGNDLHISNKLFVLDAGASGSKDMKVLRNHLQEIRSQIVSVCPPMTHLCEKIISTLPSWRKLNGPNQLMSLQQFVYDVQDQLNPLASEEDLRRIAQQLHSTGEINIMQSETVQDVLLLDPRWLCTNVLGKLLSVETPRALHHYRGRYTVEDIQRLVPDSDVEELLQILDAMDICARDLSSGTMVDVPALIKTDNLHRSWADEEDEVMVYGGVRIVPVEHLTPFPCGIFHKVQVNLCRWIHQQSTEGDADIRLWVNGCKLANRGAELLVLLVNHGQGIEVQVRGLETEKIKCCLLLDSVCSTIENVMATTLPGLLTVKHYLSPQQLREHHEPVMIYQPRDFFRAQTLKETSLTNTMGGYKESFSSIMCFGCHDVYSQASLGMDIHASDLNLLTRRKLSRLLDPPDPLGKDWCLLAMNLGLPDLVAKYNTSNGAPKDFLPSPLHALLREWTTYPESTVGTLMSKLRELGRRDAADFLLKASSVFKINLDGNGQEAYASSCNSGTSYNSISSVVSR

Calcium/calmodulin-dependent protein kinase type II subunit alpha (Homo sapiens), sequence (Q9UQM7 whole entry): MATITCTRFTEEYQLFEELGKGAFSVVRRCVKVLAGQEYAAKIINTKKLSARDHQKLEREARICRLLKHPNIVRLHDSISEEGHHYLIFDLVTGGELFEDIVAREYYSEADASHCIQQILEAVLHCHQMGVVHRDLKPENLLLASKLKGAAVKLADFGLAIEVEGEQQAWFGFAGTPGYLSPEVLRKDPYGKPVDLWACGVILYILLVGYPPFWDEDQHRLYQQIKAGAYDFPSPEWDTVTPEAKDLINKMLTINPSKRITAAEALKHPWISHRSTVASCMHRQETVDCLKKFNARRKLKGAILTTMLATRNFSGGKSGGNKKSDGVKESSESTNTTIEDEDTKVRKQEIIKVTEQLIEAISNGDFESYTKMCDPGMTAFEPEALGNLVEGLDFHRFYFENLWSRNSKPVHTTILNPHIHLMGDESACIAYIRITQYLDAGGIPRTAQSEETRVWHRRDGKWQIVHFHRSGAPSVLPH
Calcium/calmodulin-dependent protein kinase type II subunit delta (Homo sapiens), sequence (Q13557 whole entry): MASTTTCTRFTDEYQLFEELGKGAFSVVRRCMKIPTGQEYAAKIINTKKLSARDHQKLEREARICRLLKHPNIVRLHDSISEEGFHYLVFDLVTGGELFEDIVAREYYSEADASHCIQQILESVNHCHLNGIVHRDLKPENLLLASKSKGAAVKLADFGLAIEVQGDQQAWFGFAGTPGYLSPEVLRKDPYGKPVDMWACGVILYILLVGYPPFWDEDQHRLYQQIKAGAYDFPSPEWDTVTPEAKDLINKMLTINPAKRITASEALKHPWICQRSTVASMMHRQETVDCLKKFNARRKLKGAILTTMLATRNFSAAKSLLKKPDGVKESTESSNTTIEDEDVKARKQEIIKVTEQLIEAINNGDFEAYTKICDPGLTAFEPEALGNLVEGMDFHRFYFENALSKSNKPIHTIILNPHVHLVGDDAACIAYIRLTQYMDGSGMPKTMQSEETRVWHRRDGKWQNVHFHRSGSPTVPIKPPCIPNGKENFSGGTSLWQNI

Row | Compound | inhibition [1] | inhibition [2] | inhibition [3] | inhibition [4] | inhibition [5] | inhibition [6] | inhibition [7] | inhibition [8] | inhibition [9] | inhibition [10]
1 | CC(=O)Nc1cccc(C#Cc2cncnc2Nc2ccc(OCc3cccc(F)c3)c(Cl)c2)n1 | 1.27% | -0.74% | -2.74% | -4.11% | -7.03% | 7.14% | 5.32% | 3.3% | 4.37% | 7.49%
2 | CCn1c(-c2nonc2N)nc2c(C#CC(C)(C)O)nc(CN3CCCC3)cc21 | 0.03% | -0.33% | 1.82% | -3.55% | 1.55% | – | -2.45% | -1.49% | 0.49% | 0.05%
3 | Fc1cccc(COc2ccc(Nc3ncnc4sc(-c5cccs5)cc34)cc2Cl)c1 | -2.43% | -0.89% | 1.53% | – | -0.72% | -6.44% | -5.05% | -6.31% | -6.27% | -9.21%
4 | Nc1ncnc2occ(-c3ccc(NC(=O)Nc4cccc(C(F)(F)F)c4)cc3)c12 | 1.03% | 3.02% | 2.75% | -0.91% | 4.17% | 6.67% | 5.24% | 3.95% | 6.09% | 8.33%
5 | CCCN1CCC=C(c2ccc(Nc3nc(Nc4ccccc4C(N)=O)c4cc[nH]c4n3)c(C)c2)C1 | 8.19% | 5.36% | 20.6% | -0.28% | 9.19% | 1.09% | 8.05% | 13.1% | 51.3% | 6.81%
6 | COc1ccc(-c2ccncc2)cc1C(N)=O | 3.32% | 3.92% | 8.26% | -1.04% | 0.03% | 8.46% | 10.1% | 8.96% | 12.5% | 14%
7 | CCn1c(-c2nonc2N)nc2c(N3CCCC3)nccc21 | -3.88% | -2.38% | -0.97% | -0.74% | -0.33% | 2.68% | 0.57% | -2.44% | -2.51% | 0.86%
8 | NS(=O)(=O)c1cccc(-c2ccc3c(NC(=O)C4CC4)n[nH]c3c2)c1 | -3.57% | -2.03% | -1.61% | -0.79% | -1.58% | 3.4% | 2.13% | -2.9% | -2.43% | 1.4%
9 | CC1=C(C(=O)Nc2ccc3[nH]ncc3c2)C(c2ccc3ccccc3c2)CC(=O)N1 (configuration not stated) | 0.99% | 0.33% | 3.19% | 1.12% | 0.1% | 0.95% | 3.91% | 1.29% | 4.21% | 0.55%
10 | Fc1cccc(COc2ccc(Nc3ncnc4cc(-c5ccc[nH]5)sc34)cc2Cl)c1 | 0.84% | 1.12% | 2.72% | 1.44% | 1.44% | -0.13% | 3.63% | 0.71% | 3.96% | -1.32%
11 | O=C1NC(=O)C(c2ccccc2Cl)=C1Nc1cccc(O)c1 | 5.26% | 3.96% | 11.7% | 0.91% | 1.07% | -0.11% | 1.92% | 1.18% | 2.39% | 3.2%
12 | O=C(Nc1n[nH]c2nc(-c3ccco3)c(Br)cc12)C1CC1 | 2.92% | 3.12% | 4.6% | 1.47% | 2.02% | 3.44% | 4.35% | 2.64% | 2.71% | 3.14%
13 | O=C1Nc2ccc(C(=O)c3ccco3)cc2C1=Cc1cc(Cl)c(O)c(Cl)c1 | 8% | 3.46% | 11.4% | 0.35% | 0.09% | 1.54% | 5.95% | 2.67% | 12.5% | -0.53%
14 | COc1ccccc1Nc1ncc(-c2ccccc2)o1 | 0.2% | 3.81% | 4.92% | 0.89% | -8.72% | -2.97% | -2.91% | -2.63% | -3.53% | -1.69%
15 | COc1ccc(COc2ccc(Cc3cnc(N)nc3N)cc2OC)cc1 | 5.8% | 2.39% | 2.5% | 1.77% | 3.54% | 5.47% | 7.23% | 5.87% | 4.77% | 8.9%
16 | CC(C)=Cc1cccc2c1/C(=N/Nc1ccc(S(N)(=O)=O)cc1)C(=O)N2 | 6.48% | 2.83% | 11.3% | -1.55% | -0.74% | 6.35% | 10.3% | 5.36% | 9.14% | 9.26%
17 | Cc1ccc(NC(=O)c2ccnc(N3CCCC3)c2)cc1-c1ccc(C(=O)NCC2CC2)cc1 | 5.72% | 4.6% | 7.16% | -0.3% | 2.35% | 3.53% | 7.14% | 3.26% | 4.85% | 2.4%

Row | Compound | inhibition [1] | inhibition [2] | inhibition [3] | inhibition [4] | inhibition [5] | inhibition [6] | inhibition [7] | inhibition [8] | inhibition [9] | inhibition [10]
18 | CCN1CCC(CC(=O)Nc2n[nH]c3nc(-c4cccs4)c(Br)cc23)CC1 | -1.26% | -1.29% | 7.67% | 0.29% | -0.89% | 2.28% | 2.57% | -3.64% | -3.75% | 0.43%
19 | CCn1c(-c2nonc2N)nc2ccncc21 | 6.48% | 2.32% | 4.41% | 0.03% | 1.1% | 1.89% | 0.17% | 1.09% | 1.49% | 1.08%
20 | NCc1ccc(-c2nc(-c3ccc(Cl)c(O)c3)c(-c3ccncc3)[nH]2)cc1 | 2.11% | -0.18% | 2.12% | 0.6% | 0.53% | -0.88% | 2.53% | -0.52% | 0.67% | 0.81%
21 | COc1cc(C)c(NC(=O)CN(C)C)cc1Nc1nc(Nc2cccc(F)c2C(N)=O)c2cc[nH]c2n1 | 8.59% | 4.57% | 14.2% | 9.62% | 40% | -4.03% | -1.09% | 40.2% | 76.2% | 1.58%
22 | NC(=O)c1ccc(-c2nc(-c3ccccn3)c(-c3ccc4c(c3)OCO4)[nH]2)cc1 | 3.33% | 1.17% | 1.87% | 0.57% | 0.4% | -1.44% | 2.65% | 1.07% | 1.89% | 2.4%
23 | Nc1ncnc2occ(-c3ccc(NC(=O)Nc4cc(C(F)(F)F)cc(C(F)(F)F)c4)cc3)c12 | 2.09% | 2.95% | 1.63% | 0.17% | 3.99% | 1.83% | 5.4% | 1.45% | 2.14% | 1.57%
24 | CS(=O)(=O)Nc1ccc(N/C=C2\C(=O)Nc3ccccc32)cc1 | -2.22% | -2.44% | 4.73% | -0.09% | -1.35% | -0.22% | 5.75% | -1.67% | 10.4% | -1.81%
25 | Cc1nn(C)c2cc(N(C)c3ccnc(Nc4cccc(S(N)(=O)=O)c4)n3)ccc12 | 1.72% | 2.35% | 3.73% | 1.4% | 1.88% | 4.46% | 56% | 6.25% | 9.6% | 8.62%
26 | CC1=C(C(=O)Nc2ccc3[nH]ncc3c2)C(c2ccc(F)cc2)NC(=O)N1 (configuration not stated) | 0.1% | 1.48% | 1.35% | 0.3% | -0.21% | 0.87% | 4.3% | 1.2% | 2.29% | 1.6%
27 | Cn1cc(C=C2C(=O)Nc3cccnc32)c2ccccc21 | 3.18% | 2.44% | 6.23% | 0.47% | -0.07% | 0.66% | 7.2% | 2.65% | 15.6% | 2.44%
28 | COc1ccc(-c2coc3ncnc(N)c23)cc1 | 3.94% | 3.92% | 5.31% | 1.63% | 1.94% | 9.42% | 12.4% | 7.79% | 8.17% | 10.8%
29 | COc1cc2ncn(-c3cc(OCc4ccccc4C(F)(F)F)c(C(N)=O)s3)c2cc1OC | -0.1% | 3.23% | 7.03% | -2.38% | -1.47% | 2.54% | 3.46% | 3.3% | 5.56% | 4.32%
30 | COc1cc2ncn(-c3cc(O[C@H](C)c4ccccc4Cl)c(C(N)=O)s3)c2cc1OC | 7.42% | 5.14% | 19.1% | -2.07% | -0.73% | 3.51% | -0.5% | -2.58% | -0.51% | -5.15%
31 | COC(=O)Nc1nc2cc(Oc3cccc(NC(=O)Nc4cc(C(F)(F)F)ccc4F)c3)ccc2[nH]1 | 0.78% | 0.53% | 0.94% | 1.37% | 0.22% | -2.61% | -1.51% | -0.85% | 0.45% | 0.43%
32 | CC1=C(C(=O)Nc2ccc3[nH]ncc3c2)C(c2ccc(Cl)c(Cl)c2)CC(=O)N1 (configuration not stated) | 2.88% | 2.72% | 3.98% | 1.22% | 2.09% | -1.3% | -0.85% | 1.4% | 4.28% | -2.03%
33 | CCc1cccc(NC(=O)Nc2ccc(Oc3ccc4nc(NC(=O)OC)[nH]c4c3)cc2)c1 | 3.77% | 1.51% | 2.63% | 0.16% | -2.32% | – | -6.72% | -4.84% | -2.63% | -5.09%
34 | CNC(=O)c1cncc(/C=C/c2c(Cl)cccc2Cl)c1 | 4.95% | 3.11% | 8.55% | 0.01% | 3.19% | 0.16% | 4.57% | 2.6% | 9.62% | 2.23%
